# Source: PubChem BioAssay (NCI)
# The panel holds about 83,000 compounds, 20% with a hit somewhere; the sample as a whole holds those more often.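 Percent growth is the endpoint: 0 to 100 indicates growth inhibition (40 means 60% inhibition), 0 means no net growth, and negative values indicate cell death.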 Unmarked numbers belong to inactive results. Activity calls are given as the source filed them. How the source made its calls: active means growth percent below 10; inactive means the rest.
# System: SF-295 CNS
# Experiment: NCI-60 one-dose screen, 48 h (100 = growth as untreated, 0 = no growth, -100 = all killed)
# Conditions: 10 µM unless noted
row,Structure (SMILES),growth
1,COC(=O)c1oc2c(C(=O)/C=C/c3ccc(OC)cc3)c(OCCN3CCOCC3)ccc2c1C,18.3%
2,CN(C)c1ccc(/C=N/n2c(-c3cc(F)c(Cl)cc3Cl)nn(CN3CCOCC3)c2=S)cc1,96.1%
3,CS(=O)(=O)OCC(COS(C)(=O)=O)C(c1ccccc1)c1ccccc1,97.2%
4,Nc1ncnc2c1c(C(F)(F)F)cn2[C@@H]1O[C@H](CO)[C@@H](O)[C@H]1O,7.79% (active)
5,Cc1nccc2c3ccc(OCc4cn(Cc5ccc(Br)cc5)nn4)cc3n(CCCc3ccccc3)c12,86.2%
6,[2H]c1nc(Nc2ncc(F)c(-c3cc(F)c4nc(C)n(C(C)C)c4c3)n2)c([2H])c([2H])c1CN1CCN(CC)CC1,59.2%
7,COc1cc(/C=C2/Oc3cc4occc4c(OC)c3C2=O)ccc1OCC(=O)Nc1ccncc1,107%
8,COc1ccc2c(c1)OC(N)=C(C#N)C2c1ccc(F)cc1 (stereo not given),23.4%
9,CCCCCCCCCCCCCCCCNc1ccccc1,102%
10,O=C(Nc1ccc(-n2ccc3c(NC(=O)c4ccccc4)ncnc32)cc1)c1cccc(C(F)(F)F)c1,33.2%
11,COc1ccc(/C(Cl)=N/N=C(\Cl)c2cc(OC)c(OC)c(OC)c2)cc1OC(C)=O,102%
12,O=C1C(Cl)=C(Nc2ccccc2)C(=O)C(Cl)=C1Nc1ccccc1,114%
13,O=C(Nc1ccc(-n2cc(-c3ccncc3)c(-c3ccc(O)c(Cl)c3)n2)cc1)c1cc(C(F)(F)F)cc(C(F)(F)F)c1,31%
14,CCn1c(C)nc([N+](=O)[O-])c1Sc1nc(N)nc2nc[nH]c12,23.8%
15,Cc1cn(C2CC(N=[N+]=[N-])C(COP(=O)(O)OP(=O)(O)OP(=O)(O)O)O2)c(=O)[nH]c1=O (stereo not given),80.7%
16,COc1cc(/C=C\c2cc(/C=C\c3ccc(O)c(OC)c3)n(C(=O)CNc3ccccc3OC)n2)ccc1O,85.1%
17,COc1ccc(Cl)cc1NC(=O)c1cc2c([nH]1)-c1nc(NC(=O)C(C)C)sc1CC2,101%
18,O=C(/C=C/c1ccco1)c1cccc(Nc2nc(Nc3ccccc3)nc(Nc3ccccc3)n2)c1,61.5%

row,Structure (SMILES),growth
1,O=C(Nc1ccc(-n2ccc3c(NC(=O)c4ccccc4)ncnc32)cc1)Nc1ccc(Cl)c(C(F)(F)F)c1,-37.6% (active)
2,CN(C)CCCOc1c(Br)cc(/C=C/C(=O)N(C)CCc2cc(Br)c(OCCCN(C)C)c(Br)c2)cc1Br,60.9%
3,C=C(C)[C@@H]1C/C=C(\COC(=O)[C@H](OC(C)=O)C(NC(=O)c2ccccc2)c2ccccc2)CC[C@H]2O[C@]2(C)CC/C=C(\C)CC1 (stereo not given in full),73.7% [5 µM]
4,COc1ccc(Cl)cc1NC(=O)c1cc2c([nH]1)-c1nc(NC(=O)C(C)(C)C)sc1CC2,84.2%
5,CC1CCC(C(C)C)C(NN)C1 (stereo not given),107%
6,Cl[C@@H]1CCO[C@H](c2cc3ccccc3c3ccccc23)C1,96.4%
7,C[C@]12CC[C@@H]3c4ccc(O)c(N)c4CC[C@H]3[C@@H]1CC[C@@H]2O,108%
8,COc1ccc(/C=C/C(=O)c2ccc(-n3cc(CN4CCN(c5cc6c(cc5F)c(=O)c(C(=O)O)cn6C5CC5)CC4)nn3)cc2)cc1OC,67.5%
9,COc1ccc(-c2nn(-c3ccc(NC(=O)c4ccc(Cl)c(C(F)(F)F)c4)cc3)cc2-c2ccncc2)cc1Cl,-30.3% (active)
10,O=C(O)c1cc2ccccc2cc1Nc1ccccc1,104%
11,COc1ccc(Cn2cc3c(c2-c2cc(OC)c(OC)c(OC)c2)CCc2c(CO)noc2-3)cc1,14.8%
12,COc1cc(C(=O)N2CCN(C(=O)c3cc(OC)c(OCc4ccccc4)cc3N)CC2)c(N)cc1OCc1ccccc1,102%
13,Nc1ccc(S(=O)(=O)Nc2ccnn2-c2ccccc2)cc1,102%
14,COc1ccc(-c2nnc(SCC(=O)Nc3ccc(C(=O)/C=C/c4ccccc4)cc3)o2)cc1OC,104%
15,CCC(N)(C(=O)O)c1ccc(F)cc1 (stereo not given),108%
16,COc1ccc(-c2c(C#N)cnc(N)c2-c2nc3cc(C)c(C)cc3[nH]2)cc1,27.3%
17,CC(C)(C)NCC(O)COc1c(Br)c(Br)c(Br)c2c1OC(C)(C)C2 (stereo not given),-63% (active)
